Data from ChEMBL document CHEMBL3988442, “University of Dundee, Small-Polar-MMV Screening Library” (2021).
About 13,000 (27%) of roughly 48,000 compounds showed an effect of 50% or more. Some of the results follow.

test system: Wolbachia pipientis; assay: Anti-Wolbachia Cell-Based Screen; type: functional; parameters: scale not given: in the data most compounds retested in dose-response had high values; conditions: 5 µM

Structure (SMILES) | Percent Effect
COc1ccccc1CNC(=O)N1CCCC(NS(C)(=O)=O)C1 (stereo unspecified) | 10.46%
COCCN(Cc1cccs1)c1nc(CCN)nc2ccccc12 | 106.1%
CNS(=O)(=O)Cc1ccc(CNC(=O)c2cccc(C)n2)cc1 | 2.12%
COc1c(C)cnc(CN(C)C(=O)Nc2ccc3c(c2)CCO3)c1C | 3.992%
COCCNC(=O)[C@H]1C[C@@H]2CCN(c3ccncn3)C[C@H]2O1.O=C(O)C(F)(F)F | 90.71%
C[C@@H]1CN(CCC(=O)N(C)Cc2ccccc2)CC[C@@]1(O)C1CCC1 | 22.93%
CCc1nc2ccccc2c(=O)n1CC1(O)CCN(CC(=O)OC)CC1 | 94.95%
C[C@@]1(O)CCN(Cc2cc[nH]n2)C[C@H]1Oc1cccc(F)c1 | 94.39%
CC(=O)N(Cc1ncc(C)o1)C1CCN(CCNC2CCCCC2)C1 (stereo unspecified) | -4.891%
CCN(CC)CC(=O)NCCc1csc(N2CCCC2)n1 | 7.841%
O=C(NC1CC1)c1nc2c(o1)CN(c1ncccn1)C2 | -9.105%
N#Cc1ccsc1N1CCC(Sc2ccncc2)C1=O (stereo unspecified) | 81.54%
COCc1c(C(=O)O)nnn1Cc1cccc(C(F)(F)F)c1 | 8.575%
Clc1ccc(CN2CCCC(Cn3cncn3)C2)c2ncccc12 (stereo unspecified) | -4.031%
CSc1ccc2cc(CN(C)CCO)c(=O)[nH]c2c1 | -7.247%
Cc1nc(CN2CCC(CNC(=O)Nc3ccccn3)CC2)oc1C | 15.98%
Cc1ccc(C(=O)NCC(c2cnn(C)c2)N(C)C)c(O)c1 (stereo unspecified) | 194.8%
CCOCC1CN(CCN2CCCCC2)Cc2cnn(C)c21.O=C(O)C(F)(F)F.O=C(O)C(F)(F)F.O=C(O)C(F)(F)F (stereo unspecified) | 3.922%
CCSc1ccccc1C(=O)N1CCC(S(=O)(=O)c2nncn2C)CC1 | -2.113%

Structure (SMILES) | Percent Effect
Cc1ccc(C)c(-n2cc(CN3CCOCC3)c(-c3ccccc3)n2)c1 | 9.149%
Cc1oc(NC(=O)C(C)N2CCN(C(=O)C3CC3)CC2)c(C#N)c1C (stereo unspecified) | 9.3%
Cn1ncnc1NCc1ccccc1Cl | 98%
Cc1cnn(CCNCC(=O)NCC2(c3ccccc3)CCC2)c1 | 6.79%
CCn1cc(NC(=O)NCC2(N3CCOCC3)CCSC2)cn1 (stereo unspecified) | -22.54%
Cc1nc2cc(=O)[nH]n2c(C)c1CNC(=O)C(C)(C)c1ccccc1 | -10.11%
CN1CCOC(C(=O)Nc2nc(-c3ccc4c(c3)CCC4)n[nH]2)C1 (stereo unspecified) | -12.56%
COc1cccc(-n2cc(CN(C)C(=O)c3cnc(O)cn3)cn2)c1 | -3.404%
CCc1nnc(CN(CC)C(=O)CCc2scnc2C)o1 | -3.701%
O=C(Nc1ccn(Cc2cccc3cccnc23)n1)C1COCCO1 (stereo unspecified) | -13.67%
CC(C)c1cc(C(=O)O)nc2[nH]c(=O)[nH]c(=O)c12 | 113.5%
O=S(=O)(Nc1ccon1)c1cc(Cl)cc2c1OCC2 | 4.815%
COc1ccccc1OC1CN(C(=O)C2CNCC(=O)N2)C1 (stereo unspecified) | 3.442%
COCc1cncc2c1CCN(C(=O)c1ccc(C#N)cc1)C2.O=C(O)C(F)(F)F | 122.8%
CN(C)Cc1cccc(C(=O)N2CCCC(n3cncn3)C2)c1 (stereo unspecified) | 139.2%
CN(CCO)C(=O)c1coc(CN2CCN(c3ccccc3F)CC2)n1 | 24.23%
Cn1c(=O)ccn(CC(=O)NCC2Cc3ccccc3O2)c1=O (stereo unspecified) | 4.727%
O=C(Cc1c[nH]c2ccccc12)NCC1CCN(Cc2c[nH]cn2)C1 (stereo unspecified) | -4.859%
CC(C)NC(=O)N1CCC2(CC1)Cc1ccccc1CN(C)C2=O | 105%

Structure (SMILES) | Percent Effect
O=C(Nc1ccc(F)cc1F)Nc1c[nH]c(=O)[nH]c1=O | -7.625%
COc1cc(-c2n[nH]c(CCN)n2)cc(OC)c1OC | 136.2%
CN(C)c1cc(CNC(=O)c2cnccn2)ccn1 | 139.9%
Cn1ccc(CN2CCC(c3ccccc3)CC2)cc1=O | 1.288%
CC(Oc1cc(Cl)cc(Cl)c1)C(=O)NCCOCC(N)=O (stereo unspecified) | 92.53%
COC(C)c1cccc(NCc2ccsc2)c1 (stereo unspecified) | -13.03%
O=C(c1ncoc1C1CC1)N1CCN(CCOc2ccccc2)CC1 | 94.73%
COc1ccc(OC)c(-n2cnnc2COC(C)C)c1 | -1.207%
Cc1ccsc1CN1C[C@@H]2COC[C@]2(COCC(=O)N(C)C)C1.O=C(O)C(F)(F)F | 107.4%
CCOCCn1nc(C)cc1C(=O)N1CC[C@](O)(CC)[C@H](O)C1 | -19.56%
CCOc1c(CNCCCn2ccnc2)cc(Cl)cc1OC.Cl.Cl | 2.415%
Cc1cc(C(=O)N(C)S(C)(=O)=O)ccc1F | -1.159%
COc1cccc2c1OCC(CNC(=O)CCn1cnnn1)C2 (stereo unspecified) | -3.423%
Nc1cc2c(nn1)CCN(C(=O)Cc1ccc3c(c1)CCO3)C2 | 8.586%
CN(C)C(=O)CCCS(=O)(=O)Cc1cc(Cl)c2c(c1)OCO2 | 133.3%
O=C(c1ccc(Cl)cc1)N1CCC(N2CCCCC2=O)CC1 | 103%
Cc1ccc(CNC2(Cc3cc(-c4cccc(O)c4)on3)COC2)o1 | -8.459%
Cc1cccc(C(=O)N2CCCC2)c1NCC(=O)NC(C)(C#N)C1CC1 (stereo unspecified) | 5.415%
